Source: PMC7862700, “An all-to-all approach to the identification of sequence-specific readers for epigenetic DNA modifications on cytosine”

Key:
Assay in all cases: DAPPL (digital affinity profiling via proximity ligation, sequencing); 10 mM Tris-HCl pH 7.5, 50 mM NaCl, 1 mM DTT, 4% glycerol, room temperature, 30 min; GST-TFs on glutathione beads, 16-mer random dsDNA library, 0.1% formaldehyde crosslink after washing; high values mean tight binding
FLI1 = biological target: T1, FLI1 (Homo sapiens, UniProt Q01543 1-452); conditions: protein: recombinant; tags: N-terminal GST; dsDNA, one strand shown
T1 sequence: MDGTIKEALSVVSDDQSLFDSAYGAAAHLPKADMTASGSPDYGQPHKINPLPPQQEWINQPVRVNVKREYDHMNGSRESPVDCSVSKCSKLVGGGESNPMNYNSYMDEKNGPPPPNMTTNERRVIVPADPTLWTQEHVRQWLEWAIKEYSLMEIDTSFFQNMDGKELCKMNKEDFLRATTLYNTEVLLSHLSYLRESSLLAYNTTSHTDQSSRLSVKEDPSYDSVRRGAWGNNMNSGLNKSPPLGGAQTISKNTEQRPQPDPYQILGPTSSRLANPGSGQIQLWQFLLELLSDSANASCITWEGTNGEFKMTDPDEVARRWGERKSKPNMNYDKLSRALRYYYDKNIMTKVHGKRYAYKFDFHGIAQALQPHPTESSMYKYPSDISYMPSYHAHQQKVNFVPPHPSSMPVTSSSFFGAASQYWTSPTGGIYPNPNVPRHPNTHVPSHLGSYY
Outline: (§1)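 Pools of DNA-barcoded human transcription factors, expressed in yeast as GST fusions on glutathione beads and combined with a tag-only sample, were incubated with 200 nmole of a 16-mer random double-stranded DNA library. Incubation took 30 min at room temperature in Tris/NaCl/DTT/glycerol buffer and was followed by washing, 0.1% formaldehyde crosslinking, proximity ligation (BsaI/T4 ligase, 1 h, 37 °C), PCR amplification and sequencing on an Illumina NextSeq500. Binding signal is the ratio of a hexamer's read frequency for a factor to its frequency for the tag-only sample.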

ELK1 = biological target: T2, ELK1 (Homo sapiens, UniProt P19419 1-428); conditions: protein: recombinant; tags: N-terminal GST; dsDNA, one strand shown
T2 sequence: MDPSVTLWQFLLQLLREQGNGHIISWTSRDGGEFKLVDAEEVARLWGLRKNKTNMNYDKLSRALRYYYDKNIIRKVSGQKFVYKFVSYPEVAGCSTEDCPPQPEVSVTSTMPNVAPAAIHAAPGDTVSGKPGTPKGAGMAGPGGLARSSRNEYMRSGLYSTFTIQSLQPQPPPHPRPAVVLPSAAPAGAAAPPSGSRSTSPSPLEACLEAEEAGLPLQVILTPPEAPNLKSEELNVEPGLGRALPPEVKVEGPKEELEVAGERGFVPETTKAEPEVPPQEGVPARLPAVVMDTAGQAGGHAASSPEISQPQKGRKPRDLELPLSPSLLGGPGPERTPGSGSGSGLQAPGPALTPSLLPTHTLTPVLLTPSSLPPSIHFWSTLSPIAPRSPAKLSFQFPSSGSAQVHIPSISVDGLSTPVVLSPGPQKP
Outline: as §1

GABPA = biological target: T3, GABPA (Homo sapiens, UniProt Q06546 1-454); conditions: protein: recombinant; tags: N-terminal GST; dsDNA, one strand shown
T3 sequence: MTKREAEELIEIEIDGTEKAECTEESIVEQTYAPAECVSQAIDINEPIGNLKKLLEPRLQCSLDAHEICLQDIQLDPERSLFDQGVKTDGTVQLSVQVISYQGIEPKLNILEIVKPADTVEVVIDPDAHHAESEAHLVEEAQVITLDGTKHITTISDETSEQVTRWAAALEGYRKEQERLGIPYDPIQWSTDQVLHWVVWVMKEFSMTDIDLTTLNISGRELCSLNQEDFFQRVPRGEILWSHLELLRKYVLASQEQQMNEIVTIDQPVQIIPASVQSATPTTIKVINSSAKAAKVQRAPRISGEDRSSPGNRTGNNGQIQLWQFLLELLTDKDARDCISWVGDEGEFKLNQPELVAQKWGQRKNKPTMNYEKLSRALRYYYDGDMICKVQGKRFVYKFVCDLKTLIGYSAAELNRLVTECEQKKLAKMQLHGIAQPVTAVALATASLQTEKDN
Outline: as §1

ERG = biological target: T4, ERG (Homo sapiens, UniProt P11308 1-479); conditions: protein: recombinant; tags: N-terminal GST; dsDNA, one strand shown
T4 sequence: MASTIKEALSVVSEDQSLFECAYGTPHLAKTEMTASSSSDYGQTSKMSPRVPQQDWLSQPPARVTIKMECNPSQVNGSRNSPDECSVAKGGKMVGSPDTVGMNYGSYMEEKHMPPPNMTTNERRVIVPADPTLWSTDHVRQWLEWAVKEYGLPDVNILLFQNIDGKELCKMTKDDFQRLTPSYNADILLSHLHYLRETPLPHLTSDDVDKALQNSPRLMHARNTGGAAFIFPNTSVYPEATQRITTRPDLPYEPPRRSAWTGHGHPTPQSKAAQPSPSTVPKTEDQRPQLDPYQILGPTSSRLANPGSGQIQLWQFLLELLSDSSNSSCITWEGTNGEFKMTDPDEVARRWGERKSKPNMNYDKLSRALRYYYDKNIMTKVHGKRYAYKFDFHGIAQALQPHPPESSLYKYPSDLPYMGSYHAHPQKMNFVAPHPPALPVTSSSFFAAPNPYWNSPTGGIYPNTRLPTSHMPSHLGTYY
Outline: as §1

ELF1 = ELF1 (Homo sapiens, UniProt P32519 1-619); conditions: protein: recombinant; tags: N-terminal GST; dsDNA, one strand shown
ELF1, sequence (P32519 whole entry): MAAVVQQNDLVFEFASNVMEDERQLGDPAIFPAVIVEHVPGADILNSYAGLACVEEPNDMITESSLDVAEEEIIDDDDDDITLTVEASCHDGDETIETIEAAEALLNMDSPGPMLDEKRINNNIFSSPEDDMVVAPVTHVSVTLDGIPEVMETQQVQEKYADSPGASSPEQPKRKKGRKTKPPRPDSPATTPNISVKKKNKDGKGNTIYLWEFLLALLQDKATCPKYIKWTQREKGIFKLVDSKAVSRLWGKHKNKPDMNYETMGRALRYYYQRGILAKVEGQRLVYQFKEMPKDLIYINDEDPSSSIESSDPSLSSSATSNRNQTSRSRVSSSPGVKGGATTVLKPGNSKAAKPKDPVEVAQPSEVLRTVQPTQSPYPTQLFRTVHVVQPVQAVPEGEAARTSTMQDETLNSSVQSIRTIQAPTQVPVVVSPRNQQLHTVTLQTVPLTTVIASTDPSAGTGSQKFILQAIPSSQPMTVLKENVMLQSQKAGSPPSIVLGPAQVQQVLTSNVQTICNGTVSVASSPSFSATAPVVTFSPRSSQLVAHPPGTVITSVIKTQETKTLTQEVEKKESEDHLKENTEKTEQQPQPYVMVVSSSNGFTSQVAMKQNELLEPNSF
Outline: as §1

EHF = biological target: T5, EHF (Homo sapiens, UniProt Q9NZC4 1-300); conditions: protein: recombinant; tags: N-terminal GST; dsDNA, one strand shown
T5 sequence: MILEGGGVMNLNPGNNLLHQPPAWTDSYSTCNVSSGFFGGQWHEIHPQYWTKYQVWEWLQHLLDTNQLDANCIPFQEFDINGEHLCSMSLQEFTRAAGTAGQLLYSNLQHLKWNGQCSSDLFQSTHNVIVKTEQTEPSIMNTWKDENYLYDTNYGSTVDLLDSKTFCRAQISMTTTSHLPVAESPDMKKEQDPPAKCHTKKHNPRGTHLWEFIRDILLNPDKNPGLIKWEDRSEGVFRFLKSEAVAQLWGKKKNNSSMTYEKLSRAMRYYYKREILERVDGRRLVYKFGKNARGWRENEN
Outline: as §1

SPI1 = SPI1 (Homo sapiens, UniProt P17947 1-270); conditions: protein: recombinant; tags: N-terminal GST; dsDNA, one strand shown
Outline: as §1

SPIB = SPIB (Homo sapiens, UniProt Q01892 1-262); conditions: protein: recombinant; tags: N-terminal GST; dsDNA, one strand shown
SPIB, sequence (Q01892 whole entry): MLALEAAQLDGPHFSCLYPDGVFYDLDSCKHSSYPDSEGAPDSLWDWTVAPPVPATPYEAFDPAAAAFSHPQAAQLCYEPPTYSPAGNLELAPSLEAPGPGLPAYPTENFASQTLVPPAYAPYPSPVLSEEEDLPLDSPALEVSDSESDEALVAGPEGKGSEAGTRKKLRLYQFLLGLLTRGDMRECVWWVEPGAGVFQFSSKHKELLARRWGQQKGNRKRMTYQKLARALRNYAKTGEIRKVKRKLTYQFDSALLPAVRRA
Outline: as §1

ELK3 = biological target: T6, ELK3 (Homo sapiens, UniProt P41970 1-407); conditions: protein: recombinant; tags: N-terminal GST; dsDNA, one strand shown
T6 sequence: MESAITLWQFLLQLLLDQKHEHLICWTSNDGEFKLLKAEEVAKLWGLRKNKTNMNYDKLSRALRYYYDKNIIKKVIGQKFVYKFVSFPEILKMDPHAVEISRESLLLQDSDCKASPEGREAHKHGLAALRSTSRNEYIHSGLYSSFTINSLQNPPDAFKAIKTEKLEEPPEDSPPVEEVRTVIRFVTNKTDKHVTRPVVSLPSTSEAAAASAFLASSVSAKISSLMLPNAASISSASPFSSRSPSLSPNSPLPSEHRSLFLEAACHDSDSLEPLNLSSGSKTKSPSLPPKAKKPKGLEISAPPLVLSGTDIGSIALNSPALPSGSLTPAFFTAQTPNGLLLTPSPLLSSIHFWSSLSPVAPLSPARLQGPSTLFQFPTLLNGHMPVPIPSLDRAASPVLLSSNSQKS
Outline: as §1

FEV = biological target: T7, FEV (Homo sapiens, UniProt Q99581 1-238); conditions: protein: recombinant; tags: N-terminal GST; dsDNA, one strand shown
T7 sequence: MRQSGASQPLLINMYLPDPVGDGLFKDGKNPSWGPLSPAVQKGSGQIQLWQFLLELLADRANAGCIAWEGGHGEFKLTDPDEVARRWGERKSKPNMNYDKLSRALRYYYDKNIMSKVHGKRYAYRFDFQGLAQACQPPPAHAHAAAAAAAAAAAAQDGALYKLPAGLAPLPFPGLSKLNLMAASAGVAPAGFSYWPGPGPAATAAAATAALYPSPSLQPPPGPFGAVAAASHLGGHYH
Outline: as §1

ETV5 = ETV5 (Homo sapiens, UniProt P41161 1-510); conditions: protein: recombinant; tags: N-terminal GST; dsDNA, one strand shown
ETV5, sequence (P41161 whole entry): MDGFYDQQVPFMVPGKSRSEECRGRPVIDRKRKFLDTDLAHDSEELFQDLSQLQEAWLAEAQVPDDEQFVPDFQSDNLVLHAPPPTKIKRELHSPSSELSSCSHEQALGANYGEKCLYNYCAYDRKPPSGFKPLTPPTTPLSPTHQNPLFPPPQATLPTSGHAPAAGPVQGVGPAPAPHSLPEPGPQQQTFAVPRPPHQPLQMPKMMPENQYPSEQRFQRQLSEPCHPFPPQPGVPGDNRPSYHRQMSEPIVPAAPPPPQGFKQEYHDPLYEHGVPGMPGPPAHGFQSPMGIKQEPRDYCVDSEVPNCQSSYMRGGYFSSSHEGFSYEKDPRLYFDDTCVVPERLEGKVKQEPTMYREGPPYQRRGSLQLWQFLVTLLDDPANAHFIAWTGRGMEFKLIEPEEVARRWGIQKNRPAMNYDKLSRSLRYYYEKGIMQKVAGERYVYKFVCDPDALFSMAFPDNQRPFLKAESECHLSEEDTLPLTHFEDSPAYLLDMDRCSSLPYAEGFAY
Outline: as §1

HSF1 = HSF1 (Homo sapiens, UniProt Q00613 1-529); conditions: protein: recombinant; tags: N-terminal GST; chain copies: 3; dsDNA, one strand shown
HSF1, sequence (Q00613 whole entry): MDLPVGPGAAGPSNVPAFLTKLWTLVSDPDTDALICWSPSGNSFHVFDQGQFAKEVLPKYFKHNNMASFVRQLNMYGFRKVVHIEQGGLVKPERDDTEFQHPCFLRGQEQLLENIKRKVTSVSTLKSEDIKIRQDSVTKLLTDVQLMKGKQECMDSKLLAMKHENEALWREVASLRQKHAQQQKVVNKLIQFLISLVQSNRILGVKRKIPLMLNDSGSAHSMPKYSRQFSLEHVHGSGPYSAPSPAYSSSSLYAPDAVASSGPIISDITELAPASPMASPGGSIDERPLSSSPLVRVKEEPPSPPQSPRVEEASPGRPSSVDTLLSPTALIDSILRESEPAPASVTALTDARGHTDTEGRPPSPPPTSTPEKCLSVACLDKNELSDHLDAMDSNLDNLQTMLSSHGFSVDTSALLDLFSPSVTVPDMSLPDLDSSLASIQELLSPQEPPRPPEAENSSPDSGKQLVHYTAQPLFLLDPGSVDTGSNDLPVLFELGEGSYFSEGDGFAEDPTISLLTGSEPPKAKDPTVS
Outline: as §1

SPIC = biological target: T8, SPIC (Homo sapiens, UniProt Q8N5J4 1-248); conditions: protein: recombinant; tags: N-terminal GST; dsDNA, one strand shown
T8 sequence: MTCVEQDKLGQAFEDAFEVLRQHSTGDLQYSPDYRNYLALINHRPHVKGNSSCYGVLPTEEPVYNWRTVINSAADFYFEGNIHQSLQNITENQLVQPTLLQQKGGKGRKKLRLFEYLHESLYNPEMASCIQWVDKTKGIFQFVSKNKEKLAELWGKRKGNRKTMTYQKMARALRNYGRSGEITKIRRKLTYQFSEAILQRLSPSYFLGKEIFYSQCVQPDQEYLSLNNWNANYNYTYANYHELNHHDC
Outline: as §1

ELF4 = ELF4 (Homo sapiens, UniProt Q99607 1-663); conditions: protein: recombinant; tags: N-terminal GST; dsDNA, one strand shown
ELF4, sequence (Q99607 whole entry): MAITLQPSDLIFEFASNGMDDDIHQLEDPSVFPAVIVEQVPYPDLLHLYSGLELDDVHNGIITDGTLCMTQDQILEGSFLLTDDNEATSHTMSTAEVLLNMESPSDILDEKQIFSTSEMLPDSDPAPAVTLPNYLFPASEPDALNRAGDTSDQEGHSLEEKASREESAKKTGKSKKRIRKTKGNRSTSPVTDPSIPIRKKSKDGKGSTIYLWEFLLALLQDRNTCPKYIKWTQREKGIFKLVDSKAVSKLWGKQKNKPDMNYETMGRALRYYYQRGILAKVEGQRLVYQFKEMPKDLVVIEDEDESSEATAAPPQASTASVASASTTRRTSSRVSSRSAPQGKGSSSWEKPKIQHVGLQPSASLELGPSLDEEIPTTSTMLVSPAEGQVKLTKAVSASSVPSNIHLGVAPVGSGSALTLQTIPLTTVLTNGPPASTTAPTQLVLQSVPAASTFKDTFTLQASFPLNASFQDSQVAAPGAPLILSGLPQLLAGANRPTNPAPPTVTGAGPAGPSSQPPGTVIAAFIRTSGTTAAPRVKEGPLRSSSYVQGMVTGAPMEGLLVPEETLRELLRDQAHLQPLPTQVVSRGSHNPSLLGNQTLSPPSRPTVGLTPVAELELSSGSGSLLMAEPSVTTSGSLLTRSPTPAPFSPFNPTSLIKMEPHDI
Outline: as §1

ELK4 = biological target: T9, ELK4 (Homo sapiens, UniProt P28324-2 1-405); conditions: protein: recombinant; tags: N-terminal GST; dsDNA, one strand shown
T9 sequence: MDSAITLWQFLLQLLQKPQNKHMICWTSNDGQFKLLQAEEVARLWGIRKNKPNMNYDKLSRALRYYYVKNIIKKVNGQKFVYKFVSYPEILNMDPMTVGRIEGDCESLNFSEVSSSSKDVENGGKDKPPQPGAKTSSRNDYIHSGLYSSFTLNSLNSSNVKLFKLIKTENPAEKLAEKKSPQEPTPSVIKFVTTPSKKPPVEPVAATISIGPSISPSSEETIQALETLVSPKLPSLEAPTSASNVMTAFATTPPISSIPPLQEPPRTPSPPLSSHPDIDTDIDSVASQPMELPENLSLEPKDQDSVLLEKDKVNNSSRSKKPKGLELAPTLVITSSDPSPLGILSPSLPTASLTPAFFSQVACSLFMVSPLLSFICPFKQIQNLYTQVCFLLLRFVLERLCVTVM
Outline: as §1

ETV2 = biological target: T10, ETV2 (Homo sapiens, UniProt O00321 1-342); conditions: protein: recombinant; tags: N-terminal GST; dsDNA, one strand shown
T10 sequence: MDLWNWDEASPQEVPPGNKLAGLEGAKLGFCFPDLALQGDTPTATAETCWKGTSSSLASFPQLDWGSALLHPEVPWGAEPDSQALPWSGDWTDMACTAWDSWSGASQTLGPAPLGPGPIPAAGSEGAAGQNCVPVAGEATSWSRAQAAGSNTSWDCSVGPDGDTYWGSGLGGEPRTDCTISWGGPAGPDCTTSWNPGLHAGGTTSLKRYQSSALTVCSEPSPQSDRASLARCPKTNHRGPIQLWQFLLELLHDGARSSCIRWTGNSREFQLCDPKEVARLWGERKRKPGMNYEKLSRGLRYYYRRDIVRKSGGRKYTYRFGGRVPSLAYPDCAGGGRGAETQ
Outline: as §1

ELF3 = biological target: T11, ELF3 (Homo sapiens, UniProt P78545 1-371); conditions: protein: recombinant; tags: N-terminal GST; dsDNA, one strand shown
T11 sequence: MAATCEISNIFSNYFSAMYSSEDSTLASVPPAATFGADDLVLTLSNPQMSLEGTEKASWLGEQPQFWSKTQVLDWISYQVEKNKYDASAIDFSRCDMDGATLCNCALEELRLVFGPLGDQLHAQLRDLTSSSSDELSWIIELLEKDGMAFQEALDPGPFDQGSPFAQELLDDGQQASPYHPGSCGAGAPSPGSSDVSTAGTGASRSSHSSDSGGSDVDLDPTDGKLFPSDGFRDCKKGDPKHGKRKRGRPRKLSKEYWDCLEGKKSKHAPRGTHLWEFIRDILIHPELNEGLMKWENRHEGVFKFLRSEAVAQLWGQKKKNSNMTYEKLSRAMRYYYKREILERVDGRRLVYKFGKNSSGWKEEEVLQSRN
Outline: as §1

CRX = CRX (Homo sapiens, UniProt O43186 1-299); conditions: protein: recombinant; tags: N-terminal GST; dsDNA, one strand shown
CRX, sequence (O43186 whole entry): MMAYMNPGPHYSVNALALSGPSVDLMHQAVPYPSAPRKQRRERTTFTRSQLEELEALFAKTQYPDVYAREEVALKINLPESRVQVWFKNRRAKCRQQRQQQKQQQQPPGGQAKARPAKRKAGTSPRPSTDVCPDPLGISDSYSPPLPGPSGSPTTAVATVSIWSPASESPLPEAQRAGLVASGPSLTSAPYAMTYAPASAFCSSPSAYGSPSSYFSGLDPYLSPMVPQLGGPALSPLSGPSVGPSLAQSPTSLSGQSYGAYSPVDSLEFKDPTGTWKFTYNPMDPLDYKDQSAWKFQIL
Outline: as §1

ETV1 = ETV1 (Homo sapiens, UniProt P50549 1-477); conditions: protein: recombinant; tags: N-terminal GST; dsDNA, one strand shown
ETV1, sequence (P50549 whole entry): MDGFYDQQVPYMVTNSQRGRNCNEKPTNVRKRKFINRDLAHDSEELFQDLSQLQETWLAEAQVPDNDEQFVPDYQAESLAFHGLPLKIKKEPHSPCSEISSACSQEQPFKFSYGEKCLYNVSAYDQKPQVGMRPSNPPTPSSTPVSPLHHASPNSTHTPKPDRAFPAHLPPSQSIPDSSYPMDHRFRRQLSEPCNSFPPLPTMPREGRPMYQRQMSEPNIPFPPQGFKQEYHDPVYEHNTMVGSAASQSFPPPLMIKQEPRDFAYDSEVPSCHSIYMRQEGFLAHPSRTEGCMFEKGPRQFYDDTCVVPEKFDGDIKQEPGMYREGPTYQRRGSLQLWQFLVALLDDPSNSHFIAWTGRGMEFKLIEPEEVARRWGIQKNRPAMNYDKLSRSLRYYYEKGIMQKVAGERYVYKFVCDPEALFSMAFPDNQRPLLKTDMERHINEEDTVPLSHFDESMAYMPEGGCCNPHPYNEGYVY
Outline: as §1

For CCTCTA, the binding signal (FLI1) was 1.24 fold enrichment (6-mer frequency, TF over GST control), the binding signal (ELK1) was 1.48 fold enrichment (6-mer frequency, TF over GST control) and the binding signal (GABPA) was 1.39 fold enrichment (6-mer frequency, TF over GST control). For the same sequence, the binding signal (ERG) was 1.32 fold enrichment (6-mer frequency, TF over GST control), the binding signal (ELF1) was 1.42 fold enrichment (6-mer frequency, TF over GST control) and the binding signal (EHF) was 1.31 fold enrichment (6-mer frequency, TF over GST control). For the same sequence, the binding signal (SPI1) was 1.33 fold enrichment (6-mer frequency, TF over GST control), the binding signal (SPIB) was 1.38 fold enrichment (6-mer frequency, TF over GST control) and the binding signal (ELK3) was 1.32 fold enrichment (6-mer frequency, TF over GST control). For the same sequence, the binding signal (FEV) was 1.4 fold enrichment (6-mer frequency, TF over GST control), the binding signal (ETV5) was 1.27 fold enrichment (6-mer frequency, TF over GST control) and the binding signal (HSF1) was 1.38 fold enrichment (6-mer frequency, TF over GST control). The binding signal (SPIC) was 1.37 fold enrichment (6-mer frequency, TF over GST control), the binding signal (ELF4) was 1.35 fold enrichment (6-mer frequency, TF over GST control) and the binding signal (ELK4) was 1.24 fold enrichment (6-mer frequency, TF over GST control). The binding signal (ETV2) was 1.37 fold enrichment (6-mer frequency, TF over GST control), the binding signal (ELF3) was 1.43 fold enrichment (6-mer frequency, TF over GST control) and the binding signal (CRX) was 1.45 fold enrichment (6-mer frequency, TF over GST control). For the same sequence, the binding signal (ETV1) was 1.28 fold enrichment (6-mer frequency, TF over GST control).
